aSyn UTR act: Activators via SNCA 5'UTR binding, MLPCN | activity score, % (tested at 7.5 µM), hits read low | alpha-synuclein 5'UTR reporter, activators screen | actives 7.1% (n = 300,000); in the data active = activity score below about -60%
Active calls of the source: *. The list is a sample of the results.

SMILES | aSyn UTR act
NC(=O)N/N=C/c1sc(N2CCCCC2)nc1-c1cccs1 | -66.6*
N#C/C(=C\c1ccc([N+](=O)[O-])cc1)C(=O)Nc1ccccc1O | -111.9*
Brc1ccccc1C1CC(c2ccccc2)=Nc2ccccc2N1 (configuration not stated) | -203.0*
CCOCCCNC(=O)c1ccc2c(c1)N=C(CC)c1cc(Br)ccc1S2 | 88.0
CSc1nc2ccc(NC(=O)c3cc4ccccc4o3)cc2s1 | -126.3*
COc1ccc(C(=O)N=c2sc3c(C)ccc(OC)c3n2C)cc1 | -114.6*
Cc1nn(C)c(=O)c(N)c1-c1cc(-c2ccc(Cl)c(Cl)c2)n[nH]1 | -71.1*
S=C(c1ccc(-c2ccc(Br)cc2)o1)N1CCOCC1 | -178.0*
COc1ccc(/C=N/Nc2ncc(Br)cn2)c(OC)c1 | -139.3*
COc1ccc(C2=NN(C(N)=S)C(c3ccco3)C2)cc1 (configuration not stated) | -86.5*
CCc1nc(SCc2ccc(Br)cc2)n[nH]1 | -88.3*
c1ccc(-c2csc(N3CCSCC3)n2)cc1 | -90.3*
CN(C)CCn1c(NC(=O)c2ccc(Cl)cc2)nc2ccccc21 | -239.3*
O=C(C1=NN[C@@H]2C(=O)N(c3cccc(F)c3)C(=O)[C@H]12)c1ccc2ccccc2n1 | -79.1*
CC(C)(C)c1ccc(C(=O)N2CCCC2)s1 | -64.0*
COc1cc(OC)cc(C(=O)Nc2ccccc2C(=O)N2CCCC2)c1 | -123.1*
C=CCOC(=O)c1c(C)nc2cc3c(cc2c1C)OCO3 | -100.7*
COc1cc(/C=N/NC(=O)c2ccccn2)cc2c1OCO2 | -95.4*
Cc1ccc(CC(=O)Nc2nc3ccccc3s2)cc1 | -95.8*
COc1ccc(NC(=O)/C(C#N)=C/c2ccc(Br)o2)cc1 | -66.1*
CN(C)S(=O)(=O)c1ccc(C(=O)NCCOc2ccccc2)cc1 | -106.3*
Cc1csc(NC(=O)c2ccc(S(C)(=O)=O)cc2)n1 | -90.7*
CN1CCN(c2ccc(NC(=O)c3ccc(Cl)cc3Cl)cc2)CC1 | -135.7*
CCc1ccc(NC(=S)Nc2cc(C(=O)O)ccc2N2CC3CC(C2)c2cccc(=O)n2C3)cc1 (configuration not stated) | -113.6*
O=C(Nc1nccs1)c1cncc(Br)c1 | -145.4*
SMILES | aSyn UTR act
CC(C)Cc1nnc(NC(=O)Nc2ccccc2)s1 | -115.3*
Cc1cc(NC(=O)OC2CCCCC2)ccc1[N+](=O)[O-] | -189.6*
COc1cc(/C=C/c2ccc3cccc(O)c3n2)cc(Cl)c1OC | -88.3*
Cc1nc2ccc(NC(=O)N3CCCCC3)cc2s1 | -106.2*
Cc1ccccc1-c1nc(-c2ccc(NC(=O)c3ccc4c(c3)OCO4)cc2)no1 | -70.8*
O=C(c1ccccc1)c1ccc2cc(O)ccc2c1 | -231.0*
Fc1ccc(/C=C\c2nccc3c2[nH]c2ccccc23)cc1 | -139.3*
CCOc1ccc(NC(=O)c2cccc3ccccc23)cc1 | -318.2*
Cc1ccc(C(=O)Nc2ccc3c(c2)OCO3)cc1Cl | -122.5*
O=C(C1CCCN1S(=O)(=O)c1cccc2nsnc12)N1CCN(c2ccccc2)CC1 (configuration not stated) | -62.8*
CCOC(=O)Nc1nnc(/C=C/c2ccc(OC)cc2)s1 | -94.2*
O=C(c1ccco1)n1nc(-c2ccccc2)nc1SCc1ccccc1 | -112.2*
CCCCCCCCCCCCCCCCn1cc[n+](C)c1 | 140.7
CC1CN(C(=O)/C=C/c2ccc([N+](=O)[O-])s2)CC(C)O1 (configuration not stated) | -82.2*
CC(=O)c1c(C)[nH]c(C(=O)N2CCN(c3cc(Cl)ccc3C)CC2)c1C | 57.2
CC(=O)c1ccc(OCc2cc(=O)n3ccsc3n2)cc1 | -95.3*
O=C(Cc1nc2ccccc2[nH]1)c1ccc(Cl)cc1 | -79.6*
Cc1oc2c(c1C(=O)O)C(=O)c1ccccc1C2=O | -62.0*
CC(=O)c1ccc(NC(=O)C2(c3ccccc3)CCOCC2)cc1 | -118.0*
COC(=O)Nc1nc(-c2ccccc2)c(C(=O)c2ccccc2)s1 | 100.0
O=C(N/N=C/c1cn(Cc2ccccc2)c2ccccc12)c1cc(O)cc(O)c1 | 62.1
O=C(Cc1cccs1)NCc1ccc2c(c1)OCO2 | -64.5*
O=C1NN(c2ccccc2)C(=O)/C1=C/c1coc2ccccc2c1=O | -138.1*
CCS(=O)(=O)n1nc(-c2ccc(Cl)cc2)nc1SC | -69.6*
C=CCc1c(C)[nH]c2ccc(C)cc2c1=O | -85.7*
SMILES | aSyn UTR act
O=C(/C=C/c1ccccc1)c1ccc2c(c1)OCCCCO2 | -197.6*
Cc1ccccc1OCCNC(=O)c1ccc2ccccc2n1 | -148.7*
O=C(CCl)Nc1cccc(S(=O)(=O)N2CCCCCC2)c1 | -91.6*
N/C(=N\NC(=O)Nc1ccccc1)c1ccccn1 | -167.5*
COc1ccc(Oc2nccc(-c3ccccc3)c2C#N)cc1 | -185.4*
Fc1cccc(Cl)c1CSc1ccc(-c2cccnc2)nn1 | -79.5*
Cc1ccc(NC(=O)CSc2ncccc2C(=O)Oc2cccc([N+](=O)[O-])c2)cc1Cl | -157.3*
C=CCn1c(C)cc(C(=O)COc2nncc3ccccc23)c1C | -122.6*
CCCN1CCC(NC(=S)Nc2ccc([N+](=O)[O-])cc2)CC1 | -80.4*
Cc1ccc2cc3cc(C(=O)NC4CCCCC4)oc3nc2c1 | -152.7*
O=C(NC(=O)c1ccc(Cl)cc1)OC1CCCCC1 | -91.5*
CCCNC(=O)c1cc(Cl)c(NC(=O)C2=CSCCO2)cc1OC | -135.9*
CCc1cccc(NC(=O)Nc2cccs2)c1 | -243.5*
COc1cc(C(=O)N/N=C(\c2ccccc2)c2ccccn2)cc(OC)c1OC | 81.3
CCOc1ccc(Nc2nc3cc(S(=O)(=O)N(CC)CC)ccc3o2)cc1 | 78.3
O=[N+]([O-])c1cccc(NN=Nc2ccccc2)c1 | -129.5*
CC(C)(C)c1ccc(-c2cc(C(=O)NNC(=O)Nc3ccccc3)c3ccccc3n2)cc1 | -124.0*
COCCCNc1nnc(Cc2ccc(Cl)cc2)c(=O)[nH]1 | 66.5
Cc1ccc(Cn2ccc(=O)c(OCc3ccccc3)c2C)cc1 | -109.5*
CCCCCc1nnc(NC(=O)C2=COCCO2)s1 | -110.5*
CC(C)(C)c1ccc(C(=O)NNC(=O)C2CCCCC2)cc1 | -64.3*
COc1cc(C(=O)N=c2sc3ccccc3n2C)cc(OC)c1OC | -103.3*
CC(C)Cc1nnc(NC(=O)c2cc3c(s2)CCC3)s1 | -206.7*
Cc1snc(SCC(=O)c2ccc(Cl)cc2)c1C#N | -140.3*
Cc1nc2ccc(NC(=S)NC3CCCCC3)cc2nc1C | -172.5*
SMILES | aSyn UTR act
O=C1NC(=S)S/C1=C\c1coc2ccccc2c1=O | -85.4*
COc1cccc(C(=O)CSc2nccn2C)c1 | -84.1*
O=C(N/N=C/c1ccc([N+](=O)[O-])o1)c1cc2ccccc2o1 | 65.8
COCc1cc(C)nc2sc(C(=O)NN)c(-n3cccc3)c12 | 71.4
COc1cccc(OCc2cc(/C=N/NC(=O)c3ccn[nH]3)ccc2OC)c1 | -70.8*
CCCCn1nc(NC(=O)COC)c2cc3cc(OC)ccc3nc21 | -77.6*
Cc1nnsc1S(=O)(=O)Cc1ccccc1C(F)(F)F | -76.3*
CC1(C)COC(c2coc3ccccc3c2=O)OC1 | -96.7*
Cc1cc(C(=O)Nc2ccc(Br)cc2)cs1 | -130.1*
O=C(N/N=C/c1cccc(OCc2ccccc2)c1)c1cccs1 | -71.5*
CCc1ccc2[nH]c(C(=O)Nc3ccc4c(c3)OCO4)cc2c1 | -94.3*
CCc1cc2c(=O)n3c(nc2s1)-c1[nH]c2ccc(OC)cc2c1CC3 | -103.0*
COc1ccc(C(=O)NC(=S)NC(C)(C)C)cc1Br | -157.7*
c1ccc(-c2csc(-n3cccn3)n2)cc1 | -130.4*
COc1ccc(NC(=O)Nc2nccs2)cc1 | -93.9*
O=c1c2cnn(-c3ccccc3)c2ncn1CCc1ccccc1 | -113.7*
NC(=O)Nc1ccc2c(c1)OCCO2 | -112.9*
COc1ccc(C(=O)NC(=S)Nc2cc(C)ccn2)cc1[N+](=O)[O-] | -67.5*
